From PubChem BioAssay
IMPase Li cell = membrane-permeable IMPase blocker, potentiated with lithium | CHO-M1 cells, IP1 TR-FRET (IP-One), carbachol + lithium | Potency, µM (doses to about 59.4 µM), without a hit: top-dose activity, negative = IMPase inhibition, hits mostly inhibitors | hit rate 0.35% among 210,000 | AID 1457; active = well fitted curve in the direction sought with a large enough effect; inconclusive = small, poorly fitted or top-dose-only effect, or another doubt; inactive = no such curve, though single readings can be large; an effect the other way counts as inactive or inconclusive;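 note: IP1 builds up when IMPase is blocked and the TR-FRET signal falls; potency is the fitted concentration of half-maximal effect; plate controls were basal vehicle for no effect and high inhibitor control for full effect; nearly all actives have a fitted effect of over 50% in size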
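CHO cells stably expressing M1 receptor (2000/well) were cultured 16–30 h, then exposed to compounds with a small lithium addition for 30 min at 37C. IP1 was measured by TR-FRET competition; AC50 from Hill fits.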
ALDH1A1 inh = inhibitors of human aldehyde dehydrogenase 1A1; Purified ALDH1A1, NADH fluorescence, propionaldehyde substrate; P00352; Potency, µM (highest dose often 75.3 µM), inactives show at the top dose activity, negative = inhibition, actives largely listed as inhibitors; hit rate 7.3% among 220,000;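 note: potency is the fitted concentration of half-maximal effect; plate controls were no enzyme wells and a reference inhibitor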
HPGD inh = inhibitors of human 15-hydroxyprostaglandin dehydrogenase (HPGD) | P15428 | purified HPGD, NADH fluorescence kinetic, PGE2 substrate | Potency, µM, inactives show top-dose activity change, negative = inhibition, usual class: inhibitors | hit rate 4.3% among 150,000 | AID 894; note: potency is the fitted concentration of half-maximal effect
Target sequence (P15428 whole entry, looked up): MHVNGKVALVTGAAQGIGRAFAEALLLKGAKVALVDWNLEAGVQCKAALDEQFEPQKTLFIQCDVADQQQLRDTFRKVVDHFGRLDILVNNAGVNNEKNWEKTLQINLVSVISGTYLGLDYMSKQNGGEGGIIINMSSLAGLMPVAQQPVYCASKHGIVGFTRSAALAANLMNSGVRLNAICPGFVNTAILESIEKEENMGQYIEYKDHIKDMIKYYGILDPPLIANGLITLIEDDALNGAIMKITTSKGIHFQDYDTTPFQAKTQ
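NADH formation kinetics: reaction with 30 uM PGE2 and 1 mM NAD+ (final), 20 nM enzyme, Tris-HCl pH 8 with Tween 20, after 15 min compound preincubation at room temperature. Fluorescence change, last versus first of five reads.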
PNC inhibitor = perinucleolar compartment assembly inhibition | PC3M PTB-GFP, PNC prevalence imaging, 16 h; stronger effect = lower value | activity change (PNC), negative = inhibition, % at 10 µM | hit rate 3.1% among 140,000 | AID 2417;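 active = readout at or below -70, meaning at least 70% loss of cells showing the perinucleolar compartment, a nuclear body marking cancer cells; inconclusive = readout between -30 and a set limit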;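 note: plate controls were DMSO wells for no effect and camptothecin positive control wells for full effect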
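Read-out is percentage of cells bearing a perinucleolar compartment, from automated 20x imaging of fixed, Hoechst-stained PC3M PTB-GFP cells. Cells were seeded 4 h, then exposed 16 h to compound (23 nl of library stock) in duplicate plates.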
IMPase cell inh = cell-permeable inhibitors of inositol monophosphatase (IMPase); inhibition (IP1 accumulation), % at 46.1 µM; AID 901; 120,000 tested, under 10 active; CHO-M1 cells, IP1 accumulation, HTRF TR-FRET ratio; active = well fitted curve in the direction sought with a large enough effect in the signal ratio, not every such curve was filed as active; inconclusive = small, poorly fitted or top-dose-only effect, or a change in a side signal; inactive = no such curve, though single readings can be large or run the other way; the % refers to the signal ratio;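 note: cells stimulated with carbachol in lithium chloride buffer; plate controls were DMSO basal wells for no effect and reference inhibitor wells for full effect; higher means more IMPase inhibition seen as more IP1 and lower FRET ratio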
Target sequence (P97697 whole entry, looked up): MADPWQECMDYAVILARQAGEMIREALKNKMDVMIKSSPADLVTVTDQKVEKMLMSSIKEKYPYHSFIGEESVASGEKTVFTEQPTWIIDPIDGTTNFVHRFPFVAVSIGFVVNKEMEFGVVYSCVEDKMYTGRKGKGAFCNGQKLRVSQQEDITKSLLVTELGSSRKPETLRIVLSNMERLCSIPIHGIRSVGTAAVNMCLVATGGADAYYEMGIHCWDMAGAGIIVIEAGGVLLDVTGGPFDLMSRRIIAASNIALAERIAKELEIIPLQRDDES
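Seeded CHO-M1 cells were dosed with compound at up to 46 uM, stimulated with carbachol for 30 min, then lysed in IP-One detection reagents. Higher IP1 lowers the TR-FRET signal.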
12-hLO inh = inhibitors of human 12-lipoxygenase (ALOX12) | P18054 | purified 12-hLO, xylenol orange hydroperoxide absorbance | Potency, µM (series often up to 57.1 µM), without a hit: at the highest dose activity change, negative = inhibition, actives largely listed as inhibitors | hit rate 0.12% among 150,000; active = well fitted curve in the direction sought with a large enough effect; inconclusive = small, poorly fitted or top-dose-only effect, or another doubt; inactive = no such curve, though single readings can be large; an effect the other way counts as inactive or inconclusive; note: potency is the fitted concentration of half-maximal effect; nearly all actives have a fitted effect of over 55% in size
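Lipoxygenase turnover measured by absorbance at 573 and 405 nm after Fe-XO development. Human 12hLO 150 nM, arachidonate 40 uM, pH 7.0 Hepes buffer with detergent; 15 min compound preincubation, 30 min reaction.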
Numbers without * were called inactive; ? = inconclusive; / = not tested or not shown; [ ] = another dose, or the depositor's remark. Compounds with a hit are over-represented: about 11% of the library has one in this group of screens. Unless noted, calls come from the whole dose curve; as a rule, active = well fitted inhibition curve with a large enough effect (not every such curve was filed as active); inconclusive = small, poorly fitted or top-dose-only effect, or another doubt; inactive = no such curve, though single readings can be large or run the other way. Unless noted, % is set by controls: 0 for no effect and ±100 for the full control effect.

SMILES | IMPase Li cell | ALDH1A1 inh | HPGD inh | PNC inhibitor | IMPase cell inh | 12-hLO inh
CC(=O)c1cccc(CN2CCN(Cc3ccc(F)cc3)C(CCO)C2)c1 (stereo not given) | 16.6% | 28.2µM* | / | / | / | /
O=C(c1ccncc1)N1CCC2(CC1)CCN(c1ccccc1)CC2 | 13.2% | -15.7% | -4.4% | / | / | -0.7%
Cc1cc(C)c(NC(=O)C2CSCCS2)c(C)c1 (stereo not given) | -1.8% | -3.6% | 22.4µM* | -13.7 | / | -1.5%
CCCOc1ccc(Br)cc1-c1cc(-c2ccc(Cl)cc2)[nH]c1-c1ccncc1 | -17.2% | ? | ? | / | / | 4.4%
CC(=O)Nc1ccc2nc(-c3ccc(Br)o3)[nH]c2c1 | 2.0% | 31.6µM* | -21.8% | 37.5 | / | 3.8%
Cc1ccc(-c2nnc3c4ccccc4c(-c4ccccc4)nn23)cc1 | / | / | / | / | 6.4 | /
Cc1cnc(C(=O)Nc2ccc(N3CCOCC3)cc2)cn1 | 2.4% | ? | -8.5% | -100.0* | -2.1 | -0.1%
CN(Cc1cnccn1)Cc1c(C(=O)N2CCc3ccccc3C2)nc2ccc(Cl)cn12 | 15.2% | 17.8µM* | / | / | / | /
Cc1c(-c2ccccc2)nc2ccccc2c1C(=O)NCc1cccs1 | 8.5% | 14.1µM* | ? | -18.0 | -8.4 | -7.9%
COc1ccccc1-n1c(SCC(=O)Nc2ccccc2F)nc2[nH]ncc2c1=O | -10.1%[38.3 µM] | ? | -7.7% | 1.1 | 4.5 | -0.3%
Cn1c(=O)cnc2cnc(Nc3ccccc3)nc21 | 13.6% | -16.6% | -13.1% | / | / | -0.2%
Cc1ccc(NCc2nnc(SCC(=O)Nc3ccccc3)n2CC2CCCO2)c(C)c1 (stereo not given) | -1.3%[38.3 µM] | 7.94µM* | -8.3% | ? | 8.2 | -7.4%
CCCC(=O)N(CCN(C(=O)CCC)c1ccccc1)c1ccccc1 | 8.8% | 4.3% | -4.3% | -100.0* | ? | 1.9%
O=C(C(=O)N1CCN(c2cccc(Cl)c2)CC1)N1CCCCC1 | 7.8% | -1.5% | / | / | / | /
COc1ccccc1NC(=O)NS(=O)(=O)c1ccc(C)cc1 | 22.4%[38.3 µM] | 5.2% | 3.9% | -109.7* | 9.2 | -4.0%
Cn1ccnc1SCC(=O)Nc1cccc2ccccc12 | -5.1%[38.3 µM] | -0.1% | 25.1µM* | ? | -0.6 | -5.8%
COC(=O)c1cc(C(=O)OC)cc(N2C(=O)CC(Sc3nc(C)cc(C)n3)C2=O)c1 (stereo not given) | 8.0%[38.3 µM] | 12.6µM* | -9.0% | -5.9 | 2.4 | -4.0%
CCCOc1ccc(C(=O)CCN2CCCCC2)cc1 | -0.1%[38.3 µM] | 0.0562µM* | -20.7% | -8.8 | 11.4 | -0.9%
CCCCCOc1ccc(/C=C/C(=O)Nc2sc(C(C)=O)c(C)c2C(=O)OCC)cc1OC | / | / | / | / | -8.7 | /
CCc1c2c(nc3cccc(SC)c13)COC2 | -11.6% | ? | ? | / | / | -6.0%
Cc1ccc2cc(CN(Cc3nnnn3C3CCCC3)C3CCCCC3)c(=O)[nH]c2c1C | 3.7%[38.3 µM] | 7.94µM* | -7.5% | -14.1 | -6.6 | -6.5%
COc1ccc2c(=O)c(Oc3ccc(C(=O)O)cc3)c(C(F)(F)F)oc2c1 | -3.8% | 20.9% | / | / | / | /
O=C(Nc1ccc(Cl)cn1)C1COc2ccccc2O1 (stereo not given) | 4.3% | 22.4µM* | / | / | / | /
CC(C)Sc1oc(-c2ccco2)nc1S(=O)(=O)c1ccc(F)cc1 | 17.4% | 20µM* | -23.8% | ? | 18.7 | -13.8%
NC(=O)CNC(=O)[C@@H]1CC2(CC(c3cccc([N+](=O)[O-])c3)=NO2)CN1C(=O)c1ccccc1 (stereo not given in full) | -11.8%[38.3 µM] | 1µM* | -11.4% | 0.9 | 3.0 | -1.1%
COc1cc2c(C(=O)N3CCN(C)CC3)c(C)n(-c3ccccc3)c2cc1Br | -24.5%[38.3 µM] | ? | -25.8% | 14.3 | -0.6 | 2.2%
